According to PubChem BioAssay AID463173 (ICCB-Longwood Screening Facility, Harvard Medical School, 2010):
The campaign covered roughly 52,000 compounds. About 1,700 (3.3%) were called active. Cut-off read from the data, not from the text of the source: active = survival mostly below about 52% (no sharp cut-off); inactive = mostly above about 56%. The list comes from a sample in which actives are over-represented; it also holds similar structures and randomly drawn compounds.

system: Wild type; assay: growth inhibition of S. aureus wild type versus tarO mutant, primary screen, teichoic acid synthesis inhibitors, RN4220, OD600 (AID 463173); settings: S. aureus RN4220 wild type/DeltatarO growth, OD600, 18 h, hits give low values, screened at 18.75 µg/mL (by protocol)

Row | SMILES | survival
1 | CC(C)Cc1nn2c(=O)cc(COC(=O)c3ccc(NC(=O)c4cccs4)cc3)nc2s1 | 127% (inactive)
2 | O=C(CSc1nc2c([nH]c3ccccc32)c(=O)n1-c1ccc(F)cc1)NCc1ccc(F)cc1 | 73% (inactive)
3 | COc1cccc2cc(-c3cn4c(n3)sc3cc(F)ccc34)c(=O)oc12 | 75% (inactive)
4 | CCCCN1CC(c2nc3ccccc3n2CCCCOc2ccc(C)c(C)c2)CC1=O (stereo not drawn) | 24% (inactive)
5 | CC1=Nc2ccccc2N=C(C)C1 | 115% (inactive)
6 | CC(=O)c1ccc(NC(=O)CC2Nc3cc(C)c(C)cc3NC2=O)cc1 (stereo not drawn) | 78% (inactive)
7 | COc1cccc(CNC(=O)C(NS(=O)(=O)c2cccs2)C(C)C)c1 (stereo not drawn) | 94% (inactive)
8 | CCCCOC(=O)c1cccc(NC(=O)c2cc3ccccc3o2)c1 | 0% (active)
9 | CCOC(=O)c1cnc2ccc(OCC)cc2c1N1CCN(c2ccccc2F)CC1 | -12% (active)
10 | Cc1ccccc1CN1c2ccccc2S(=O)(=O)c2ccccc21 | 73% (inactive)
11 | CCOC(=O)c1cc(-c2ccccc2)n(-c2cccc(C(=O)Nc3ccc(OC)cc3)c2)c1C | 77% (inactive)
12 | O=c1c2ccccc2n(Cc2cccc(Cl)c2)c(=O)n1Cc1ccccc1 | 96% (inactive)
13 | COc1ccc(N2C(=O)CSC23C(=O)N(Cc2ccccc2F)c2ccccc23)cc1Cl (stereo not drawn) | 68% (inactive)
14 | CCc1ccccc1NS(=O)(=O)c1ccc2[nH]cc(C(=O)N3CCCCC3)c(=O)c2c1 | 127% (inactive)
15 | CCOc1ccc(C2CC(=O)Nc3c2c(=O)[nH]c2ncnn32)cc1 (stereo not drawn) | 68% (inactive)
16 | COc1cc(NC(=O)c2cc3c(s2)-c2ccccc2OC3)cc(OC)c1OC | 53% (inactive)
17 | O=C(CN1c2ccccc2S(=O)(=O)c2ccccc21)Nc1ccccc1Cl | 65% (inactive)
18 | CCOC(=O)c1c(-c2ccccc2)csc1NC(=O)c1cc(-c2cccc(OC)c2)on1 | 72% (inactive)
19 | CCCCNC(=O)c1[nH]c2ccccc2c1Sc1ccc(C)cc1 | 83% (inactive)
20 | COc1cccc(-c2csc(-c3c(N)c(C(=O)c4ccccc4)n4ccccc34)n2)c1 | 72% (inactive)
21 | COc1ccc(C(=O)Nc2nc3c(s2)CCc2cc(OC)ccc2-3)cc1 | 41% (inactive)
22 | Cc1cc(=O)n(Cc2c(F)cccc2Cl)c2c1c(C)nn2C | 71% (inactive)
23 | CCOc1ccc(NC(=O)CSc2ncc3c(n2)-c2ccccc2N(Cc2ccccc2C)S3(=O)=O)cc1 | 63% (inactive)
24 | CCc1ccc(NC(=O)c2ccc3c(c2)nnn3CC)cc1 | -6% (active)
25 | CCOCCCn1c(SCC(=O)Nc2ccc(C)cc2)nc2ccccc2c1=O | 83% (inactive)

Row | SMILES | survival
26 | Cc1ccc(C)n1-c1nnc(N2CCCC(C(=O)NCc3cccc(F)c3)C2)s1 (stereo not drawn) | 81% (inactive)
27 | Cc1ccc(-c2nc(-c3cccs3)c(-c3cccs3)[nH]2)cc1 | 76% (inactive)
28 | O=C(Nc1ccc2nc(C3CC3)n(Cc3ccccc3)c(=O)c2c1)C1CC1 | 104% (inactive)
29 | COc1ccc(OCC(=O)N2CCN(C(=O)c3cccc(OC)c3)CC2)cc1 | 88% (inactive)
30 | CN(CC(=O)NCc1ccccc1)S(=O)(=O)c1ccc2[nH]c3c(c2c1)CCCC3 | 72% (inactive)
31 | COCCCNC(=O)CN1C(=O)COc2ccc(S(=O)(=O)N3CCCCCC3)cc21 | 77% (inactive)
32 | Cc1ccc(-c2nn3c(-c4ccccc4C)nnc3c3ccccc23)cc1 | 51% (inactive)
33 | COc1ccc(C(=O)CSc2nc3cc(C(=O)NC4CCCC4)ccc3c(=O)n2CC2CCCO2)cc1 (stereo not drawn) | 76% (inactive)
34 | CCCOc1ccc(CN2C(=O)C(=O)c3cccc(C)c32)cc1 | 38% (inactive)
35 | COc1ccc(Nc2nnc(-c3ccc(C)c(S(=O)(=O)NCCO)c3)c3ccccc23)cc1C(N)=O | 70% (inactive)
36 | CCOC(=O)c1c(C)c(-c2ccccc2)n(CC(=O)Nc2ccc(OCC)cc2)c1C | 82% (inactive)
37 | COc1ccc(NC(=O)CSc2nc(-c3ccc(OC)cc3)[nH]c2-c2ccc(OC)cc2)cc1 | 76% (inactive)
38 | Fc1ccc(Nc2ncnc3c2nc2n3CCCC2)cc1 | 76% (inactive)
39 | CCOC(=O)/C(C#N)=C/c1ccc(-c2ccccc2)o1 | 81% (inactive)
40 | CCn1cc(C(=O)Nc2ccccc2)c(=O)c2ccc(C)nc21 | 111% (inactive)
41 | CC1CCN(c2nc3c(-c4cccc(Br)c4)nnn3c3ccccc23)CC1 | 85% (inactive)
42 | COc1ccc(CNC(=O)c2ccc(CS(=O)(=O)c3ccccc3OC)o2)cc1 | 76% (inactive)
43 | COc1ccc(-n2c(-c3ccco3)nc3c(cnn3-c3ccc(Cl)cc3)c2=O)cc1 | 90% (inactive)
44 | Cc1ccc(NS(=O)(=O)c2ccc3[nH]c4c(c3c2)CCCCCC4)cc1Cl | 71% (inactive)
45 | O=C(Nc1ccc2nc(SCC(=O)N3CCOCC3)sc2c1)c1ccc(F)cc1 | 92% (inactive)
46 | Cc1ccc(OCc2nnc(-c3ccccc3)o2)cc1 | 77% (inactive)
47 | CCOC(=O)c1c(Nc2ccccc2)nnc(-c2ccccc2)c1-c1ccccc1 | 5% (active)
48 | Cc1ccc2nsnc2c1S(=O)(=O)NC(C)(C)C | 96% (inactive)
49 | CCC(Cc1ccccc1)NC(=O)c1csc2c1CCCCC2 (stereo not drawn) | 120% (inactive)
50 | Cc1ccc(-n2nc(C)c3c(C(=O)Nc4ccc(Br)c(C)c4)cc(C)nc32)cc1 | 78% (inactive)

Row | SMILES | survival
51 | Cc1ccc(NC(=O)CSc2nc3n[nH]c(C)c3c(=N)n2-c2cccc(C)c2)cc1 | -6% (active)
52 | COc1ccc(CC(=O)NCCc2csc(-c3cccc(C)c3)n2)cc1 | 74% (inactive)
53 | O=C(c1ccc(F)cc1)n1nc(-c2ccccc2)nc1NCc1ccc(F)cc1 | 19% (inactive)
54 | COc1cccc(Nc2nc(-c3ccccc3)c3cc(C)ccc3n2)c1 | 9% (active)
55 | CCc1ccc(NC(=O)CN2C(=O)C3(SCC(=O)N3c3ccc(F)c(F)c3)c3ccccc32)cc1 (stereo not drawn) | 125% (inactive)
56 | Cc1nn(C)c(C)c1CCNC(=O)Nc1ccccc1C(F)(F)F | 1% (active)
57 | O=C(CCSCc1cccc(Cl)c1)N1CCN(c2ccc(Cl)cc2)CC1 | 80% (inactive)
58 | COc1ccc(N2CCN(C(=O)c3cc4c(s3)-c3ccccc3OC4)CC2)cc1 | 116% (inactive)
59 | Cc1ccccc1C(=O)Nc1cccc(-c2cn3cccnc3n2)c1 | 105% (inactive)
60 | O=C(NCCO)c1ccc2[nH]c3c(c2c1)CCCC3 | 102% (inactive)
61 | CCOc1ccc(NC(=O)CSc2nc(-c3cccc(Cl)c3)nc3c2Cc2c(CO)cnc(C)c2O3)cc1 | 84% (inactive)
62 | COc1ccc(OC)c(NC(=O)CSC2=Nc3ccccc3C3=NC(CCC(=O)NCc4ccccc4)C(=O)N23)c1 (stereo not drawn) | -3% (active)
63 | Cc1ccc(NS(=O)(=O)c2cn(C)c(C)n2)c(Br)c1 | 88% (inactive)
64 | Cc1cccc(C(=O)Nc2sc3c(c2C(=O)N2CCCCC2)CCC(C)C3)c1 (stereo not drawn) | -1% (active)
65 | Cc1ccc2c(c1)-c1c(cnc3cc(-c4ccc(Cl)cc4)nn13)CO2 | 61% (inactive)
66 | N=c1nc(SCCC(=O)O)ss1 | 112% (inactive)
67 | O=C(O)CCc1ccc(-c2cccs2)n1CC(=O)Nc1ccccc1C(F)(F)F | 105% (inactive)
68 | COc1ccc(NC(=O)c2ccco2)cc1NC(=O)c1cc(Cl)ccc1OC | 65% (inactive)
69 | COc1ccc(Cc2nc3ccccc3n2Cc2ccccc2C)cc1 | 1% (active)
70 | Cc1ccc(C(NC(=O)Cc2cccs2)C(=O)Nc2ccc(C(C)C)cc2)cc1 (stereo not drawn) | 82% (inactive)
71 | C=CCN(CC=C)C(=O)C1CCN(Cc2cc(Br)c(O)c(OC)c2)CC1 | 98% (inactive)
72 | CCOC(=O)c1c(NC(=O)c2ccc(C)c(C)c2)sc2c1CCCCC2 | 0% (active)
73 | COc1cc(NC(=O)N2CCC(CN3CCc4ccccc4C3)CC2)cc(OC)c1 | 81% (inactive)
74 | CCCCn1c(Cc2ccccc2)nnc1SCC(=O)NC | 104% (inactive)
75 | COc1ccc(-c2nc3scc(CCNS(=O)(=O)c4ccccc4F)n3n2)cc1 | 57% (inactive)

Row | SMILES | survival
76 | COc1cccc(-n2c(=O)c3c4c(sc3n(Cc3ccccc3C#N)c2=O)CCCC4)c1 | 80% (inactive)
77 | Cc1ccc(-n2ncc(C(=O)NCCCN3CCN(c4cccc(Cl)c4)CC3)c2-n2cccc2)cc1 | 59% (inactive)
78 | O=C(OCc1cc(=O)n2nc(C3CCCCC3)sc2n1)c1ccccc1Cl | 59% (inactive)
79 | COc1ccc2nc(N(Cc3cccnc3)C(=O)c3ccco3)sc2c1 | 70% (inactive)
80 | CCCn1c2ccccc2c2cnn(CC(=O)N3CCN(c4ccccc4F)CC3)c(=O)c21 | -6% (active)
81 | Cc1cc(C)cc(N2C(=O)N(CC(=O)c3ccc(Br)cc3)c3ccccc3S2(=O)=O)c1 | 84% (inactive)
82 | CCOc1ccc(-n2c(=O)c3c(C)c(C)sc3n(Cc3ccccc3C)c2=O)cc1 | 89% (inactive)
83 | O=C(NCc1ccc(Cl)cc1)C(=O)NCC(c1cccs1)S(=O)(=O)c1ccc(Cl)cc1 (stereo not drawn) | 58% (inactive)
84 | COc1cc(C(=O)Nc2ccc(OCc3cc(=O)n4ccc(C)cc4n3)cc2)cc(OC)c1OC | 0% (active)
85 | Cc1ccc(NC(=O)C(Cc2c[nH]c3ccccc23)NC(=O)OCC(C)C)cc1 (stereo not drawn) | 54% (inactive)
86 | CCCCc1nc2c(nnn2Cc2ccccc2)c(=O)[nH]1 | 104% (inactive)
87 | Cc1ccccc1OCC(=O)NCCN1CCCC1 | 113% (inactive)
88 | CC(=O)N(Cc1cccnc1)c1nc2c(C)c(C)ccc2s1 | 71% (inactive)
89 | Cc1cn2c(=O)cc(COC(=O)c3ccc(NC(=O)c4ccc(C(C)(C)C)cc4)cc3)nc2s1 | -3% (active)
90 | CC(=O)NCCNc1nc2c(S(=O)(=O)c3ccc(C)c(C)c3)nnn2c2ccc(Cl)cc12 | 80% (inactive)
91 | Cc1ccc(C)c(Nc2nc3nonc3nc2Nc2cccc(C)c2C)c1 | 4% (active)
92 | COc1ccccc1-c1nc(S(=O)(=O)c2ccccc2)c(N2CCC(C)CC2)o1 | -5% (active)
93 | CCCCn1c(SCC(=O)NCCCOC)nc2c(sc3ccccc32)c1=O | 133% (inactive)
94 | CC1CCN(C(=O)c2ccc3c(c2)OCCO3)CC1 | 105% (inactive)
95 | Clc1ccccc1CN1CCN(Cc2ccco2)CC1 | 101% (inactive)
96 | Cc1ccc(-c2nc(-c3cc4cccc(OCc5cccc(C)c5)c4oc3=O)no2)cc1 | 71% (inactive)
97 | CCOC(=O)c1scc(-c2ccc(C)cc2)c1S(=O)(=O)Nc1ccc(OC)c(Cl)c1 | 90% (inactive)
98 | Cc1cccc(N2C(=O)C(CC(=O)Nc3cccc(F)c3)N(Cc3cccs3)C2=O)c1 (stereo not drawn) | 0% (active)
